CYP2C9 inh: inhibitors of human CYP2C9; 20% of 96,000 active; inhibition, % at 5 µM; P11712; CYP2C9 Supersomes, luciferin-H conversion, luminescence;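 active means blocking of liver enzyme CYP2C9 beyond about 50% at 5 µM, limit read from the data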
CYP2C19 inhib: inhibitors of human CYP2C19; CYP2C19 Supersomes, luciferin-H EGE luminescence, 30 min; inhibition, % at 5 µM; 21% of 96,000 active; AID 778;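 active means CYP2C19 inhibition above a set limit at 5 µM in the primary screen, cut at about 50% in these data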
Target sequence (P33261 whole entry, looked up): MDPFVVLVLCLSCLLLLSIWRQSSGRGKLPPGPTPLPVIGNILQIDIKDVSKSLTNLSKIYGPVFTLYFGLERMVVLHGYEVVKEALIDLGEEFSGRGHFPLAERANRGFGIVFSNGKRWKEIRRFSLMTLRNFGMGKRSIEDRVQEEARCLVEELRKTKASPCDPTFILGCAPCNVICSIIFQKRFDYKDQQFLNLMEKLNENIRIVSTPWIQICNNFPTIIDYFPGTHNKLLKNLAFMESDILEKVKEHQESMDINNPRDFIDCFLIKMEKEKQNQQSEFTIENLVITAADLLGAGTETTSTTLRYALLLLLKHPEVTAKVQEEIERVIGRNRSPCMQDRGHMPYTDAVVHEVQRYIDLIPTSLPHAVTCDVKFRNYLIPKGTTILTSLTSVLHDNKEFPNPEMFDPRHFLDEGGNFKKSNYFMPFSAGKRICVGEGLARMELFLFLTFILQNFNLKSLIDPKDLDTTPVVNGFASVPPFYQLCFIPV
cytoskel mod: alters cytoskeleton assembly in HUVEC cells. HUVEC TNFa F-actin phalloidin imaging, high content. inhibition, % at 2 µM. 0.18% of 91,000 active. AID 836;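 active means inhibition above the batch mean plus 3 SD and confirmed as a hit by visual image inspection, cut at about 30% in these data, passing the limit was not always enough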
CYP2C19 activ: increases human CYP2C19 enzyme activity. recombinant CYP2C19, luciferin-H EGE luminescence; hits give high values; 0 = fully inhibited enzyme, 1 = untreated enzyme. activation factor at 5 µM. 96,000 tested, under 10 active. AID 1025;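 active means activation factor of at least 2 at 5 µM in the primary screen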
E-sel TNF inh: TNF alpha driven E-selectin expression inhibition | 0.71% of 120,000 active | inhibition, % at 2 µM | HUVEC TNFa-induced E-selectin immunofluorescence, high content;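 active means inhibition above the batch mean plus 3 SD, and confirmed as a hit on visual image review, cut at about 43% in these data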
CYP2C9 act: activators of human CYP2C9. recombinant CYP2C9, luciferin-H conversion, luminescence; hits give high values; factor 1 = untreated enzyme, 0 = blocked. P11712. activation factor at 5 µM. 1.4% of 96,000 active;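 active means activation factor of 2 or more for CYP2C9 at a 5 µM dose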
Each line names hits and unclear results; the compound was inactive in the other large screens. In the library only some 22% were active in any assay of this set; here they are far more common.

O=C(O)/C(=C\c1ccccc1Cl)c1ccc(S(=O)(=O)N2CCCCC2)s1	none (no result: CYP2C9 inh, CYP2C19 inhib, cytoskel mod, CYP2C19 activ, CYP2C9 act)
CC1CCCCN1CCNC(=O)C1CCN(S(=O)(=O)N2CCCCC2)CC1 (stereo not given)	none (no result: E-sel TNF inh)
COc1ccccc1NC(=O)N1CCN(c2ccc(F)cc2)CC1	none (no result: CYP2C9 inh, CYP2C19 inhib, CYP2C19 activ, CYP2C9 act)
COC(=O)c1nnc(-c2ccccc2)c(-c2ccccc2)n1	none (no result: E-sel TNF inh)
Nc1c(C(=O)NC2CC2)c2nc3ccccc3nc2n1-c1ccc2c(c1)OCO2	none
O=C(CSc1nnc(-c2ccc(O)cc2)n1Cc1ccco1)c1ccccc1	CYP2C9 inh 50
CC(=O)Nc1ccc(C(=O)OCc2ccc(Cl)cc2)cc1	CYP2C9 inh 75, CYP2C19 inhib 63
CN(C)CCNC(=O)COc1ccc(Cl)cc1Cl	none (no result: CYP2C9 inh, CYP2C19 inhib, cytoskel mod, CYP2C19 activ, CYP2C9 act)
CCC(=O)NC1(C(F)(F)F)C(=O)NC(C)=C1C#N (stereo not given)	none
CSc1ccccc1-n1nnnc1SCc1ccccc1	CYP2C9 inh 66, CYP2C19 inhib 87
O=C(COc1ncnc2ccccc12)N1CCN(C(=O)c2ccco2)CC1	none (no result: cytoskel mod)
Cc1ccc(OCCCC(=O)Nc2nncs2)cc1	CYP2C9 inh 74, CYP2C19 inhib 88 (no result: E-sel TNF inh)
COc1ccc(C2=NN3C(=O)c4c(ccc(OC)c4OC)C3C2)cc1 (stereo not given)	none
Cc1cccc(C)c1NC(=O)C(NC=O)c1ccc(N(C)C)cc1 (stereo not given)	CYP2C9 inh 60, CYP2C19 inhib 64
CSc1ccccc1-n1nnnc1SCC(=O)Nc1cc(C)ccc1C	CYP2C9 act 3.1
CN(C(=O)Cn1c(=O)n(CCCCC(=O)NC2CCCC2)c(=O)c2ccccc21)C1CCCCC1	none (no result: CYP2C9 inh, CYP2C19 inhib, CYP2C19 activ, CYP2C9 act)
Cc1noc(C)c1S(=O)(=O)Nc1ccc(C(=O)N2CCCCC2)cc1	CYP2C9 inh 52.0 (no result: cytoskel mod)
COc1ccc(CNC(=O)c2c(F)c(F)c(F)c(F)c2F)cc1	none (no result: CYP2C9 inh, CYP2C19 inhib, cytoskel mod, CYP2C19 activ, CYP2C9 act)
CCC(=O)Nc1ccccc1C(=O)OCc1ccc(C(=O)c2ccccc2)cc1	CYP2C9 inh 61.8
COCCSc1ccccc1C(=O)Nc1nnc(COC)s1	none
CC(C)C(OC(=O)c1cc2c(s1)CCCCC2)C(=O)NC(N)=O (stereo not given)	none (no result: CYP2C9 inh, CYP2C19 inhib, cytoskel mod, CYP2C19 activ, CYP2C9 act)
O=C(CN1C(=O)c2cccc3cccc(c23)C1=O)N1CCN(Cc2ccc3c(c2)OCO3)CC1	CYP2C9 inh 55
O=C(CCc1ccc(Oc2cc([N+](=O)[O-])cc([N+](=O)[O-])c2)cc1)N1CCCCC1	CYP2C9 inh 82, CYP2C19 inhib 54 (no result: cytoskel mod, E-sel TNF inh)
CCS(=O)(=O)c1nc2ccccc2n1Cc1ccccc1Cl	CYP2C9 inh 61.8, CYP2C19 inhib 91.3 (no result: E-sel TNF inh)
COc1ccc(C(=O)COC(=O)[C@H](C)Nc2ccc(C(F)(F)F)cc2[N+](=O)[O-])cc1	CYP2C9 inh 75.1
Cc1cc(NCCN2CCOCC2)n2nc(C)c(-c3ccc(Cl)cc3)c2n1	CYP2C9 inh 57
CCN1C(=O)C(CC(=O)Nc2ccc(OC)cc2)N(Cc2cccs2)C1=S (stereo not given)	none (no result: CYP2C9 inh, CYP2C19 inhib, CYP2C19 activ, CYP2C9 act)
CC(C)(C)NC(=O)CSc1nncn1-c1ccccc1	none
CCc1ccc(C(=O)CN(C#N)c2nc(C)cc(C)n2)cc1	none
COc1ccc(OC)c2[nH]c(=O)c(CCNC(=O)c3ccc(S(=O)(=O)N4CCCC4)cc3)cc12	CYP2C9 inh 62.0 (no result: cytoskel mod)
CCOc1ccc(C2C=C(c3ccc(C)cc3)Nc3nnnn32)cc1 (stereo not given)	CYP2C9 inh 84, CYP2C19 inhib 83
O=C(CC1CCCCC1)N1CCN(c2ccccn2)CC1	CYP2C9 inh 62, CYP2C19 inhib 54
CC(C)(C)NC(=O)COC(=O)c1ccc(F)cc1Cl	none (no result: CYP2C9 inh, CYP2C19 inhib, cytoskel mod, CYP2C19 activ, CYP2C9 act)
COc1cc(C(=O)N(Cc2cc3cc(C)ccc3[nH]c2=O)CC2CCCO2)cc(OC)c1OC (stereo not given)	CYP2C9 inh 63 (no result: cytoskel mod)
Cc1ccc(N(C(=O)Cn2nnc3ccccc32)C(C(=O)NC2CCCCC2)c2cn(C)nc2C)cc1 (stereo not given)	CYP2C19 inhib 66.6
O=C(c1ccco1)N1CCN(CC(=O)N2c3ccccc3CCc3ccccc32)CC1	CYP2C9 inh 61 (no result: E-sel TNF inh)
Cc1nnc(SCCN2CCOCC2)n1C	none (no result: CYP2C9 inh, CYP2C19 inhib, cytoskel mod, CYP2C19 activ, CYP2C9 act)
N#CC1=C2SCN(c3ccc(F)cc3)CN2C(=O)CC1c1cccc(F)c1 (stereo not given)	none
COc1ccc(Cn2nnnc2C(C(C)C)N2CCc3ccccc32)cc1 (stereo not given)	CYP2C9 inh 68, CYP2C19 inhib 71
